# BJeLR viability = BJeLR cell viability loss, primary screen, luminescence, CellTiterGlo ATP; BJeLR fibroblasts viability, 48 h; HRASV12, hTERT and SV40 LT/ST transformed; viability loss activity score, % (no concentration beside the values); hit rate 0.64% among 30,000; AID 2275, 2010; in the data active means viability loss activity score above about 50%;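 further: higher score means fewer live cells and less ATP luminescence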
# A1 inhib = inducers of caspase activity in MEF A1-2A-BIM cells, primary screen, A1 inhibitor project, cell-based, CaspaseGlo luminescence; caspase-Glo luminescence, 3 h; percent of clofoctol signal, DMSO as zero; caspase activation, % (test concentration not listed); hit rate 0.51% among 21,000;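 active means most replicate scores above 10, or exactly half above 10 with mean activity above 10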;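 further: effector caspase 3 and 7 activity cleaving a DEVD luciferin substrate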
# The depositor's hits bear a star; . = not tested or not shown. This is a sample that favours compounds with a hit; in the whole collection about 0.86% have one here.
SMILES,BJeLR viability,A1 inhib
O=C(c1noc2c1COc1ccccc1-2)N1CCC2(CC1)OCCO2,42,-6
Cc1cc(Br)c(NC(=O)C2C(C)(C)C2(C)C)c(Br)c1,-2,0
CC(Cc1c[nH]c2ccccc12)N(Cc1ccccc1)Cc1ccccc1 (stereo not drawn),3,.
N#CC(C#N)=NNc1ccc(OC(F)(F)F)cc1,86*,-3
Oc1ccc2c3c1OC1[C@@H](O)CC[C@@]4(O)[C@@H](C2)N(CC2CCC2)CC[C@]314 (stereo partly drawn),16,0
C[C@H]1O[C@@H](O[C@H]2C[C@@H](O)[C@]3(CO)C4C(CC[C@]3(O)C2)[C@@]2(O)CC[C@H](C3=CC(=O)OC3)[C@@]2(C)C[C@H]4O)[C@@H](O)[C@@H](O)[C@H]1O (stereo partly drawn),117*,-1
O=c1c2ccccc2[nH]c(=S)n1-c1ccc(Cl)c(Cl)c1,3,-4
COC(=O)[C@@]1(O)C[C@@H]2O[C@@]1(C)n1c3ccccc3c3c4c(c5c6ccccc6n2c5c31)C(=O)NC4,.,13*
CCc1nc2ccccc2c(=O)n1-c1ccccc1Cl,1,0
Cc1cc(-n2c(=S)[nH]c3ccccc3c2=O)ccc1Br,1,1
CC(C)n1[nH]c(=O)c2c1NC(=O)CSC2c1ccc(Br)cc1 (stereo not drawn),-10,1
CCOc1ccc(C(Nc2ccccc2)P2(=S)OCCCO2)cc1 (stereo not drawn),2,.
CCN(CC)C(=O)c1ccc2c(c1)C1C3CCC(C3)C1C(c1ccccc1)N2 (stereo not drawn),1,0
CC(=O)O[C@H]1CC[C@]2(C=O)[C@H]3CC[C@]4(C)[C@@H](C5=CC(=O)OC5)CC[C@]4(O)[C@@H]3CC[C@]2(O)C1,111*,0
CCN1CC2(COC)CCC(O)C34C5CC6C(OC)CC(O)(C5C6O)C(C(OC)C23)C14 (stereo not drawn),3,0
COc1ccc(C(=O)O[C@H]2CC[C@@]3(C)[C@@H]4CC[C@H]5[C@]6(O)C[C@H](O)[C@@]7(O)[C@@H](CN8C[C@@H](C)CC[C@H]8[C@@]7(C)O)[C@]6(O)C[C@@]53O[C@]24O)cc1OC,-2,0
O=C(CCN1CCOCC1)NC=Nc1cccnc1,-1,1
COC1CC(OC2CCC3(C)C(CCC4(O)C3CC(OC(=O)c3ccccc3)C3(C)C(O)(C(C)=O)CCC43O)C2)OC(C)C1OC1CC(OC)C(OC2OC(C)C(O)C(OC)C2O)C(C)O1 (stereo not drawn),-7,0
CO[C@H]1C[C@H](OC2CCC3(C)C4CCC5(C)C(C6=CC(=O)OC6)CC(OC(C)=O)C5(O)C4CC[C@H]3C2)O[C@@H](C)[C@@H]1O (stereo partly drawn),99*,0
CCOC(=O)C1=NN(c2ccc(C)cc2)C2c3cccc4cccc(c34)C12 (stereo not drawn),-2,-1
Cc1cc(OCC(=O)N(C)C)c2c3c(c(=O)oc2c1)CCCC3,-8,0
C=C1[C@@H](C)[C@H]2[C@H](Cc3ccccc3)NC(=O)[C@]23[C@H](OC(C)=O)C=C[C@](C)(O)C(=O)[C@@H](C)C/C=C/[C@H]3[C@@H]1O,20,16*
Cc1ccccc1OCCCn1cc(C(=O)C2CC2)c2ccccc21,7,.
COc1cc2c(cc1O)CCNC2C (stereo not drawn),-4,-1
C[C@@H]1O[C@@H](O[C@H]2C[C@@H](O)[C@]3(CO)[C@H]4[C@H](O)C[C@]5(C)[C@@H](C6=CC(=O)OC6)CC[C@]5(O)[C@@H]4CC[C@]3(O)C2)[C@H](O)[C@H](O)[C@H]1O,104*,0
SMILES,BJeLR viability,A1 inhib
CN(C)C(=O)Oc1nnc(SCCS(=O)(=O)c2ccc(F)cc2)n1-c1ccccc1,-2,0
C[C@@H]1O[C@@H](OC2CCC3(C)C4CCC5(C)C(C6=CC(=O)OC6)CCC5(O)C4CC[C@H]3C2)[C@H](O)[C@H](O)[C@H]1O (stereo partly drawn),101*,0
CC(=O)NC1C(OC2OC(CC(O)C3OC(n4ccc(=O)[nH]c4=O)C(O)C3O)C(O)C(O)C2NC(=O)/C=C/CCCCCCCCCC(C)C)OC(CO)C(O)C1O (stereo not drawn),10,3
O=C(O)C1C2CC3CC(C2)CC1(n1ncc(N2CCOCC2)c(Cl)c1=O)C3 (stereo not drawn),0,0
COc1ccc(-n2c(C)nc3ccccc3c2=O)cc1,0,1
N#CC(C#N)=Cc1ccc(O)c(O)c1,0,-1
CN(C)C(=O)Oc1cccc(N)c1,0,1
C[C@]12CC[C@H](O)C[C@H]1CC[C@@H]1[C@@H]2CC[C@]2(C)[C@@H](C3=CC(=O)OC3)CC[C@]12O,91*,-1
C[C@@H]1O[C@@H](O[C@H]2[C@H](O)[C@@H](O)[C@H](O[C@@H]3C=C4CC[C@@H]5C(CC[C@]6(C)[C@@H](c7ccc(=O)oc7)CC[C@]56O)[C@@]4(C)CC3)O[C@@H]2CO)[C@H](O)[C@H](O)[C@H]1O (stereo partly drawn),125*,2
CCC(C)[C@H]1O[C@]2(C=C[C@@H]1C)C[C@@H]1C[C@@H](C/C=C(\C)[C@@H](OC3C[C@H](OC)C(O[C@H]4C[C@H](OC)[C@@H](O)[C@H](C)O4)[C@H](C)O3)[C@@H](C)/C=C/C=C3\CO[C@@H]4[C@H](O)C(C)=C[C@@H](C(=O)O1)[C@]34O)O2 (stereo partly drawn),-4,0
CN1CCc2nc3sc(C(=O)C(C)(C)C)c(N)c3cc2C1,-3,0
CC[C@H]1CN2CCc3cc(OC)c(OC)cc3[C@@H]2C[C@@H]1C[C@H]1NCCc2cc(O)c(OC)cc21,94*,19*
C[C@]12CC[C@H](O)C[C@H]1CC[C@@H]1[C@@H]2C[C@@H](O)[C@]2(C)[C@@H](C3=CC(=O)OC3)CC[C@]12O,83*,0

# Compound activity (PubChem BioAssay)
